A short description of test [1]: qHTS assay to identify small molecule antagonists of the sonic hedgehog signaling (Shh) pathway (AID 1259369; calls by dose curve; note: nearly all actives have a fitted effect of over 45% in size; note: potency is the fitted concentration of half-maximal effect). An outline of the steps: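 Conditioned medium drives Shh signalling in 3T3Gli1-Luc cells; compounds in DMSO co-applied, 24hr at 37 C, then luciferase luminescence.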
For test [2], the target named is Estrogen receptor beta (Homo sapiens) (UniProt Q92731). Kind of test: qHTS assay to identify small molecule agonists of the estrogen receptor beta (ER-beta) signaling pathway (AID 1259377; active = well fitted activation curve with a large enough effect in the signal ratio in the repeat runs, not every such curve was filed as active; the % refers to the signal ratio; note: potency is the fitted concentration of half-maximal effect). An outline of the steps:
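qHTS in ER-beta-UAS-bla HEK293T cells: 6 hr settling, then 16 hr compound at 37C, then LiveBLAzer substrate 2 h at RT before fluorescence reading.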
For orientation: In qHTS, concentration-response curves come from the screen itself.

For test [3] the target is unchanged. The experiment in a line: qHTS assay to identify small molecule antagonists of the estrogen receptor beta (ER-beta) signaling pathway (AID 1259378; active = well fitted inhibition curve with a large enough effect in the signal ratio in the repeat runs, not every such curve was filed as active; the % refers to the signal ratio; note: potency is the fitted concentration of half-maximal effect). In outline: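 Antagonist mode: compounds added to beta-lactamase reporter HEK293T ER-beta-UAS cells stimulated with E2 (1nM final), 16 hr at 37C. LiveBLAzer B/G FRET substrate, 2 hours room temperature, fluorescence read-out.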

Test [4] is described as follows: qHTS assay to identify small molecule agonists of the androgen receptor (AR) signaling pathway in the presence of an antagonist - cell viability counter screen (AID 1259379).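 Note: MDA-kb2 human breast cancer cells carrying an MMTV luciferase reporter; series mostly up to about 92 µM; nearly all actives have a fitted effect of over 25% in size.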 In outline: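 A CellTiter-Fluor read-out measured viability of MDA-kb2 reporter cells (MMTV promoter with AR and GR response elements). Treatment: nilutamide 3.0uM final with compounds at 15 concentrations, 16 hr, 37C, 0% CO2.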

For test [5], the target named is Androgen receptor (Homo sapiens) (UniProt P10275). Kind of test: qHTS assay to identify small molecule agonists of the androgen receptor (AR) signaling pathway in the presence of an antagonist (AID 1259381; calls by dose curve; note: nearly all actives have a fitted effect of over 15% in size). In outline: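 Using human MDA-kb2 cells with an MMTV promoter–luciferase construct (AR and GR response elements), agonist activity is scored under 3.0uM nilutamide (final) co-treatment; 16hr incubation, 37C, luminescence readout via ONE-Glo.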

Test [6] is described as follows: qHTS assay to identify small molecule antagonists of the estrogen receptor beta (ER-beta) signaling pathway - cell viability counter screen (AID 1259382). Note: series mostly up to about 92 µM; nearly all actives have a fitted effect of over 55% in size. An outline of the steps: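 Agonist-stimulated (1nM E2) ER-beta-UAS-bla HEK293T cells are incubated with library compounds for 16 hr at 37C. Cell viability is then assessed in the reporter-assay wells by adding CellTiter-Glo and reading luminescence after 30 min.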

The target of test [7] is Estrogen receptor (Homo sapiens) (UniProt P03372). Kind of test: qHTS assay to identify small molecule agonists of the estrogen receptor alpha (ER-alpha) signaling pathway in the presence of an antagonist (AID 1259383; calls by dose curve; note: top concentration of the series differs between compounds; nearly all actives have a fitted effect of over 15% in size). In outline:
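Using VM7Luc4E2 cells seeded 24hr before treatment, antagonist ICI-182,780 (10.0nM final) was added, followed by compounds at 15 concentrations. Plates incubated 22hr; ONE-Glo luminescence quantified reporter activity.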

A short description of test [8]: qHTS assay to identify small molecule agonists or antagonists of the thyroid stimulating hormone receptor (TSHR) signaling pathway - wild type cell line counter screen (AID 1259384; calls by dose curve). In outline:
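Counter screen in untransfected Hek293: compounds (15-point titration, triplicate) plus phosphodiesterase inhibitor Ro20-1724 added after 18 h plating; 30 min RT. Intracellular cAMP via competitive d2/cryptate immunoassay, 1 h incubation.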

In test [9] the target is Thyrotropin receptor (Homo sapiens) (UniProt P16473). Kind of test: qHTS assay to identify small molecule antagonists of the thyroid stimulating hormone receptor (TSHR) signaling pathway (AID 1259385; calls by dose curve; note: nearly all actives have a fitted effect of over 20% in size). An outline of the steps: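 Antagonist mode: compound-treated TSHR-expressing HEK293 cells were stimulated with 1.5 ng/mL TSH (final) in presence of Ro20-1724 for 30 min at RT. HTRF cAMP detection after 1 h; each compound tested at 15 concentrations, triplicate.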

Test [10] is described as follows: qHTS assay to identify small molecule agonists of the estrogen receptor alpha (ER-alpha) signaling pathway in the presence of an antagonist - cell viability counter screen (AID 1259386).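 Note: series mostly up to about 92 µM; cells exposed to compounds for 22 h at 37 °C before the viability read; nearly all actives have a fitted effect of over 30% in size.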 In outline:
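ICI-182,780 at 10.0nM final accompanies the compound titration (15 concentrations, 22hr, 37C) on VM7Luc4E2 cells. The CellTiter-Fluor fluorescence readout runs in the same wells as the luciferase assay.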

Test [11] deals with Progesterone receptor (Homo sapiens) (UniProt P06401). Kind of test: qHTS assay to identify small molecule agonists of the progesterone receptor (PR) signaling pathway (AID 1346784; calls by dose curve; note: nearly all actives have a fitted effect of over 30% in size). An outline of the steps: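 Fluorescence from LiveBLAzer B/G FRET substrate cleavage (2 hr, RT) reported PR activation in PR-UAS-bla HEK 293T cells treated 16 hr at 37C/5% CO2 with compounds; medium contained 2% charcoal-stripped FBS.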

For test [12] the target is unchanged. Kind of test: qHTS assay to identify small molecule antagonists of the progesterone receptor (PR) signaling pathway (AID 1346795; active = well fitted inhibition curve with a large enough effect in the signal ratio in the repeat runs, not every such curve was filed as active; the % refers to the signal ratio; note: potency is the fitted concentration of half-maximal effect). In outline:
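Fluorescence intensity measured 2 hr after adding beta-lactamase FRET substrate to PR-UAS-bla HEK293T cells that had been co-treated 16 hr with compound and 1 nM R5020 (final concentration) in 2% charcoal-stripped FBS.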

Test [13] is described as follows: qHTS assay to identify small molecule antagonists of the progesterone receptor (PR) signaling pathway - cell viability counter screen (AID 1346798). Note: nearly all actives have a fitted effect of over 50% in size. Note: potency is the fitted concentration of half-maximal effect. An outline of the steps:
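CellTiter-Glo luminescence; PR-UAS-bla HEK293T, 3,000 cells/well; compound + R5020, 16 hr, 37C/5% CO2; 30 min RT before read.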

The nature of test [14]: qHTS assay to identify small molecule agonists of the progesterone receptor (PR) signaling pathway - cell viability counter screen (AID 1346799; calls by dose curve; note: nearly all actives have a fitted effect of over 45% in size). In outline: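 In parallel with the beta-lactamase readout, cytotoxicity toward PR-UAS-bla HEK293T cells was measured by CellTiter-Glo luminescence following 16 hr compound incubation in 2% charcoal-stripped FBS medium.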
Test [15] can be described thus: qHTS assay to identify small molecule antagonists of the TGF-beta/Smad signaling pathway - cell viability counter screen (AID 1346824). Note: nearly all actives have a fitted effect of over 50% in size. In outline:
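Cytotoxicity counter-screen run in the same wells as the beta-lactamase Smad reporter read: CellTiter-Glo luminescence after 30 min at room temperature. HEK 293T SBE-bla cells had 5 hr compound exposure at 37 C with TGF-beta1 (0.25 ng/mL stock).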

Test [16] can be described thus: qHTS assay to identify small molecule agonists of the TGF-beta/Smad signaling pathway - cell viability counter screen (AID 1346829). Note: top concentration of the series differs between compounds; nearly all actives have a fitted effect of over 45% in size. In outline: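 Here the cytotoxicity of library compounds is measured in SBE-bla HEK 293T cells treated for 5 hr, using CellTiter-Glo added to wells already read for the beta-lactamase reporter.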
Test [17] is described as follows: qHTS assay to identify small molecule agonists of the TGF-beta/Smad signaling pathway (AID 1346859; active = well fitted activation curve with a large enough effect in the signal ratio in the repeat runs, not every such curve was filed as active; the % refers to the signal ratio; note: series mostly up to about 77 µM). In outline: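 After overnight seeding, SBE-bla HEK 293T cells are dosed with compounds in DMSO and kept 5 hr at 37 C, 5% CO2. LiveBLAzer-type FRET substrate is then applied for 2 hr at room temperature.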
Test [18] addresses Thyrotropin-releasing hormone receptor (Homo sapiens) (UniProt P34981). The experiment in a line: qHTS assay to identify small molecule antagonists of the thyrotropin-releasing hormone receptor (TRHR) signaling pathway (AID 1346877; active = well fitted inhibition curve with a large enough effect in the repeat runs, not every such curve was filed as active; note: series mostly up to about 51 µM). An outline of the steps:
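Screening used HEK293 cells engineered with TRHR, with a brief 5 min room-temperature compound exposure preceding addition of TRH to 1 nM. The read-out was kinetic calcium-dye fluorescence, concentration-response from 15 doses in triplicate.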

The target is the same in test [19]. The experiment in a line: qHTS assay to identify small molecule agonists of the thyrotropin-releasing hormone receptor (TRHR) signaling pathway (AID 1346891; calls by dose curve;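 note: HEK293 cells expressing TRHR with calcium dye readout; series mostly up to about 58 µM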). An outline of the steps: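 Compounds were tested as agonists at 15 concentrations, in triplicate, on TRHR-Hek293 cells; calcium-sensitive dye fluorescence was recorded for 3 min following addition.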
A short description of test [20]: qHTS assay to identify small molecule agonists of the estrogen receptor beta (ER-beta) signaling pathway - cell viability counter screen (AID 1259380). Note: nearly all actives have a fitted effect of over 30% in size. In outline: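 Cells used were ER-beta-UAS-bla HEK293T in medium with 2% charcoal-stripped FBS. They were treated for 16 hr at 37C. Viability came from CellTiter-Glo luminescence.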

Where “and” joins values, the source holds several entries; their conditions need not be identical. Equal values may be shown once. Results filed as inconclusive are left out. More than one record can exist for a structure, and the calls need not agree. Calls of active or inactive are those of the source. Unless noted, calls come from the whole dose curve; as a rule, active = well fitted curve in the direction sought with a large enough effect in the repeat runs; inconclusive = weak or mixed curves; inactive = no such curve, though single readings can be large; an effect the other way counts as inactive or inconclusive.

Androgen receptor (Homo sapiens), sequence (P10275 whole entry, looked up): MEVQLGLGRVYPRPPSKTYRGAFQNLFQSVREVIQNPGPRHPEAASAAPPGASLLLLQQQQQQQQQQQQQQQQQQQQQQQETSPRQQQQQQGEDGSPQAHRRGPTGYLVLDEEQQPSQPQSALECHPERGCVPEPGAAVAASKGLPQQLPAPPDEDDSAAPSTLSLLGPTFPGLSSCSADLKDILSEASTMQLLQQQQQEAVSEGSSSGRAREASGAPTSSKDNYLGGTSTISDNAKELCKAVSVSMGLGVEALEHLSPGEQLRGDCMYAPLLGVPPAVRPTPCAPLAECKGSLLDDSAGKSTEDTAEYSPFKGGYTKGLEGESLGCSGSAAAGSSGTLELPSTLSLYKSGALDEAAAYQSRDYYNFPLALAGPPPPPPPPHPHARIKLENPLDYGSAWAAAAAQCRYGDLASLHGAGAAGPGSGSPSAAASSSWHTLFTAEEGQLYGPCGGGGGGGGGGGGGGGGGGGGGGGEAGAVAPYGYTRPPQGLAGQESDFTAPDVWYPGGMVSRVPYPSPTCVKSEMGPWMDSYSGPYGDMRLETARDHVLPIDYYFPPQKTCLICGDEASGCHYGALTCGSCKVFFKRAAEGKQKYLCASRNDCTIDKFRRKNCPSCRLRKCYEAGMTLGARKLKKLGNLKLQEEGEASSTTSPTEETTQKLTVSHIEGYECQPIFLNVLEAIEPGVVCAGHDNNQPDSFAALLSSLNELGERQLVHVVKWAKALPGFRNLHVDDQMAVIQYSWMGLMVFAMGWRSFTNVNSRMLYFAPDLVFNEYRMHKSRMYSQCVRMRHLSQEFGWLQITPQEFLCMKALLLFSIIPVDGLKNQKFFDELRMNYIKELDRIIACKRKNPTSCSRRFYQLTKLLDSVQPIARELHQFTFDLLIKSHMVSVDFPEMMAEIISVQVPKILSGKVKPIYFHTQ
Thyrotropin receptor (Homo sapiens), sequence (P16473 whole entry, looked up): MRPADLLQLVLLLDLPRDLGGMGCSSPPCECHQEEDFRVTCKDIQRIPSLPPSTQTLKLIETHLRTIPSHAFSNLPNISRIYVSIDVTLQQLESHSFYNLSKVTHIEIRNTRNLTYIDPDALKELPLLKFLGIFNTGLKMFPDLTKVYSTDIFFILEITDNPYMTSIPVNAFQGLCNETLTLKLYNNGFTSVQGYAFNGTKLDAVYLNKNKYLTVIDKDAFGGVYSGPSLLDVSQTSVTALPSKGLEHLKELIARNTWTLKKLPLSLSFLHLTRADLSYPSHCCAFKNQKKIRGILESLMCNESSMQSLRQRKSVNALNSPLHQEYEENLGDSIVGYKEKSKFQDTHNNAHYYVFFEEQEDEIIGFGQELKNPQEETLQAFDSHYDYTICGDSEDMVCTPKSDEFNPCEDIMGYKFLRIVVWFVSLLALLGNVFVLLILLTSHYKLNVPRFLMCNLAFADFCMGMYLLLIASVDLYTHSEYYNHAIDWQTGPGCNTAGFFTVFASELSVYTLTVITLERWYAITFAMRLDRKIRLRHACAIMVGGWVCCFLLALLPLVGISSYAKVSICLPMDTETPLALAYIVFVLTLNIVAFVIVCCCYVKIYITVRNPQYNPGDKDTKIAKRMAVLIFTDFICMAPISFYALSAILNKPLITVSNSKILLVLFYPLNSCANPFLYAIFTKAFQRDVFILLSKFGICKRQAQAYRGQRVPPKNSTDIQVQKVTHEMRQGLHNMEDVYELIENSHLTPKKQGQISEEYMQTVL
Progesterone receptor (Homo sapiens), sequence (P06401 whole entry, looked up): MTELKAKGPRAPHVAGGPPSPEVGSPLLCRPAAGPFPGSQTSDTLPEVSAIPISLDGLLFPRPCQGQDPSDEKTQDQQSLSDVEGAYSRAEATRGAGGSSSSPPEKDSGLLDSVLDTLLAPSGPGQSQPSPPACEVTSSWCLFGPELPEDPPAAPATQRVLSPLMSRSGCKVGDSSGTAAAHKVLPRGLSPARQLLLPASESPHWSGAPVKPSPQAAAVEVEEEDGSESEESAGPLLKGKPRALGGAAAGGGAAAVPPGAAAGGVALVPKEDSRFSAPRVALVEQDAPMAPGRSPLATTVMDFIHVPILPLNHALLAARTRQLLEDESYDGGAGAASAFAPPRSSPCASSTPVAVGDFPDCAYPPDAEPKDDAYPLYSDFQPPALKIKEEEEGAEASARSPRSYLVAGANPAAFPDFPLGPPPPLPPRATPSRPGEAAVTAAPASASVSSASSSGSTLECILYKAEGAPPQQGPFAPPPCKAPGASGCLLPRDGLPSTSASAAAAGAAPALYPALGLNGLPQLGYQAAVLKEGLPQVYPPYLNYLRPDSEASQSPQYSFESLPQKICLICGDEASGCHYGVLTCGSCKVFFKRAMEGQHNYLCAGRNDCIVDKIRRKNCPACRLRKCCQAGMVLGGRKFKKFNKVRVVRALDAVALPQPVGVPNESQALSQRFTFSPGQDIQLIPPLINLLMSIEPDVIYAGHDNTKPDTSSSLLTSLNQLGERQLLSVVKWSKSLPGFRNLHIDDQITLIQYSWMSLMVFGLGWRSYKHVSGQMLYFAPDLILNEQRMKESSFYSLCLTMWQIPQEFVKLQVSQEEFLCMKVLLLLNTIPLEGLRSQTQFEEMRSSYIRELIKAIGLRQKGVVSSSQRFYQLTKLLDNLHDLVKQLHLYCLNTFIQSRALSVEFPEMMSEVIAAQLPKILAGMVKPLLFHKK
Thyrotropin-releasing hormone receptor (Homo sapiens), sequence (P34981 whole entry, looked up): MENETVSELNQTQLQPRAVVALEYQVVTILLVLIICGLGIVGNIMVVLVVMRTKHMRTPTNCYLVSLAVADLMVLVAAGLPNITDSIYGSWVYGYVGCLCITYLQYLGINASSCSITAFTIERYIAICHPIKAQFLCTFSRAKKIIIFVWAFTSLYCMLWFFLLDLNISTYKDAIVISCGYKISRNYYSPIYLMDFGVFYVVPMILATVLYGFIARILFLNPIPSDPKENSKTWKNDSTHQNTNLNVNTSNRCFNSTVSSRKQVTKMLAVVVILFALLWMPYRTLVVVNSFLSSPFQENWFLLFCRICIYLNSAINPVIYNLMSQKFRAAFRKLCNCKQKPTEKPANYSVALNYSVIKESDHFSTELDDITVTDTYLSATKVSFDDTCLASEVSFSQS
Estrogen receptor beta (Homo sapiens), sequence (Q92731 whole entry, looked up): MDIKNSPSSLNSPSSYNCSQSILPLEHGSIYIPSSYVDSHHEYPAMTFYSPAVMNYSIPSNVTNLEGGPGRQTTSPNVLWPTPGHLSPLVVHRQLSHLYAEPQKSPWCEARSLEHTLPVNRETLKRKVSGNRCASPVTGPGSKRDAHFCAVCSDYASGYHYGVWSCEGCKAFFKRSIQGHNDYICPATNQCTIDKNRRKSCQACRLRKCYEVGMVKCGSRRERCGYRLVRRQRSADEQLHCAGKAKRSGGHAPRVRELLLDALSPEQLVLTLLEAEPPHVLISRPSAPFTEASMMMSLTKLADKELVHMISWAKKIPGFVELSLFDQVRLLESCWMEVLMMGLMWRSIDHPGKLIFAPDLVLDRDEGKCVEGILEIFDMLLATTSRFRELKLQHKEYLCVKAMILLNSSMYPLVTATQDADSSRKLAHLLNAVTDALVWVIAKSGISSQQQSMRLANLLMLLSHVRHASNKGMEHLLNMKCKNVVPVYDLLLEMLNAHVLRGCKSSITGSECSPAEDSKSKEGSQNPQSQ
Estrogen receptor (Homo sapiens), sequence (P03372 whole entry, looked up): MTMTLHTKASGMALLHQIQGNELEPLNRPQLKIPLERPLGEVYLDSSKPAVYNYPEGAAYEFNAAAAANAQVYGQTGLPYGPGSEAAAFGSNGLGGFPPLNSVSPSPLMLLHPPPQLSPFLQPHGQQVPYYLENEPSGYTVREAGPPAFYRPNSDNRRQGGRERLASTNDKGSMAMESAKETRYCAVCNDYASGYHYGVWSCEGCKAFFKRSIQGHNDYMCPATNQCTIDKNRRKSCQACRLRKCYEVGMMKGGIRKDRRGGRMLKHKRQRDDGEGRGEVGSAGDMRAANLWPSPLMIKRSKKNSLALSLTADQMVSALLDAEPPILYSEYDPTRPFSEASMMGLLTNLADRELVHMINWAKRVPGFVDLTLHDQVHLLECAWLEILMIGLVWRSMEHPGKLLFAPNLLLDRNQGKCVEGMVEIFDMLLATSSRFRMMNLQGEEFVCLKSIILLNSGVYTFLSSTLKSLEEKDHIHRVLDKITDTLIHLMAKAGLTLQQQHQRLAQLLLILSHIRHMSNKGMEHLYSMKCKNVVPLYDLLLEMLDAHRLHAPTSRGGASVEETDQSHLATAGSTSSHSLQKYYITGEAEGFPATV

Regarding `c1ccc2c(c1)c1cccc3ccc4cccc2c4c31`, the Potency entry in test [1], in [3], in [4], in [6], in [7] and in [9] was “inactive” each time. Moreover, the Potency result in test [10], in test [11], in test [12], in [13], in test [14] and in test [15] was “inactive” throughout. Besides, the Potency entry in test [16], in test [18] and in [19] was “inactive” in each case. For the same compound, the Potency in test [2] was 60.7 µM (active) and inactive. The result in test [5], in test [8] and in test [17] was inactive.
With `COC(C)COC(C)COC(C)CO` (stereo unspecified), the Potency result in [1], in test [2], in [3], in test [4], in test [20] and in [6] was “inactive” throughout. Besides, the Potency result in test [7], in [9], in test [10], in test [11], in [12] and in [13] was “inactive” throughout. The Potency result in [15], in [16], in [18] and in test [19] was “inactive” in each case. The result in test [5], in test [8] and in test [17] was inactive.
With `CN(C)c1nc(N(C)C)nc(N(C)C)n1`, the Potency entry in test [1], in test [2], in test [3], in test [4], in test [20] and in test [6] was “inactive” throughout. The Potency result in test [9], in test [10], in test [13], in test [14], in test [15] and in [16] was “inactive” in each case. In addition, the Potency result in test [18] and in test [19] was “inactive” in each case. Besides, the call in [8] and in [17] was inactive.
With `C[C@]12CCC(=O)C=C1CC[C@@H]1[C@@H]2C(=O)C[C@@]2(C)[C@H]1CC[C@]2(O)C(=O)CO`, the Potency is 54.5 µM (active) and inactive in test [1]; 11.9 µM (active) in test [12]. Further, the Potency result in test [2], in test [3], in test [4], in [20], in test [6] and in test [7] was “inactive” each time. Also, the Potency result in [10], in [13], in test [14], in [15] and in [16] was “inactive” in each case. In addition, the result in [17] was inactive.
Regarding `CCCCCCCCCC(=O)OC`, the Potency entry in test [1], in test [2], in [3], in test [4], in [20] and in test [6] was “inactive” throughout. For the same compound, the Potency entry in test [9], in [10], in test [11], in [12], in test [13] and in [15] was “inactive” each time. Besides, the Potency result in test [16], in test [18] and in test [19] was “inactive” each time. In addition, the compound was called inactive in test [8] and in [17].
For the compound `S=C(NC1CCCCC1)NC1CCCCC1`, the Potency in [1] is 24.3 µM (active); in test [3], 6.11 µM (active); in [12], 3.44 µM (active); in test [13] it was 6 µM (active) and 3.86 µM (active). The Potency result in [2], in test [4], in test [20], in [6], in test [7] and in test [9] was “inactive” throughout. Moreover, the Potency entry in test [10], in [11], in test [15] and in [16] was “inactive” throughout. For the same compound, the outcome in test [8] and in [17] was inactive.

These data come from PubChem BioAssay (Tox21).
